PubChem BioAssay AID624138 (Broad Institute, 2012)
Out of some 17,000 compounds screened, about 35 (0.2%) were called active.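 The calls were made as follows: active = compounds whose four printed spots each show fluorescence over background unusually high for their array block, chance value under 7%; inactive = the rest.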 The list comes from a sample in which actives are over-represented; it also holds similar structures and randomly drawn compounds.

target: Signal transducer and activator of transcription 3 (Homo sapiens) (UniProt P40763); experiment: small molecules binding His-tagged STAT3 – biochemical, small molecule microarray, single point, set 2, primary screen (AID 624138); conditions: anti-His fluorescence
Sequence (P40763 whole entry, looked up): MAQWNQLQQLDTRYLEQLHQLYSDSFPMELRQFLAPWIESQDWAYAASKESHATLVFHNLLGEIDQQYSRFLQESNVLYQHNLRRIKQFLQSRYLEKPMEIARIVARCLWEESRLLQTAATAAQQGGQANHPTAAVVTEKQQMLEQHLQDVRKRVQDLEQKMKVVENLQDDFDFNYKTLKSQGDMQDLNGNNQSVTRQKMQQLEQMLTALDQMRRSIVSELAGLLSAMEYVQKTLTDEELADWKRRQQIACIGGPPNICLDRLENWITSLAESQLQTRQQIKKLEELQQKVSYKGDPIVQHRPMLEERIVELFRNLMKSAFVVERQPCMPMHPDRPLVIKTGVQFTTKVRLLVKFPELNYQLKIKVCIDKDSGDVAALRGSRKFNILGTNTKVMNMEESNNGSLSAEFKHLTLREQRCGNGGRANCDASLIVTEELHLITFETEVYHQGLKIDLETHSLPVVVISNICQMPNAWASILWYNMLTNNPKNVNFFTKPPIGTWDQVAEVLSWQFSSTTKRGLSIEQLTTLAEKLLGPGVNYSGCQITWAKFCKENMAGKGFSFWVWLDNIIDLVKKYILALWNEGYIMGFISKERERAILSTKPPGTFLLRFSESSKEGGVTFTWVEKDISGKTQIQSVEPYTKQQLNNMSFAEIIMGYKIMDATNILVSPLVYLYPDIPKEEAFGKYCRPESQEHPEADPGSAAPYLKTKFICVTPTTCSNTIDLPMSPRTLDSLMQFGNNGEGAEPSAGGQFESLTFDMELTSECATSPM

outcome, inactive:
COc1ccc(NC(=O)Nc2nn(Cc3ccc(Cl)cc3Cl)cc2Br)cc1OC, Cc1nnc(SCc2cc(=O)[nH]c(N3CCN(Cc4ccccc4)CC3)n2)s1, COCCCNC(=O)C(=O)c1cn(C)c2ccccc12, C[C@@H]1CCCCO[C@H](CN(C)C(=O)CCC(F)(F)F)[C@H](C)CN([C@H](C)CO)C(=O)c2cc(NS(C)(=O)=O)ccc2O1, Cc1sc2nc(SCC(=O)Nc3ccccc3C(F)(F)F)nc(N)c2c1C, COC(=O)c1c(NC(=O)c2cc(-c3ccccn3)nc3c(C)cc(C)cc23)sc(C)c1C, Oc1cc(O)c2c(c1)OC(c1ccc(O)c(O)c1)C(O)C2 (stereo not given), C=C1CCC(C)C(C)(CCC2=CC(OC)OC2=O)C/C=C\C=C\1C(=O)O (stereo not given), OC[C@H]1O[C@@H](OCc2ccccc2)[C@H](O[C@@H]2OC[C@](O)(CO)[C@H]2O)[C@@H](O)[C@@H]1O, CN(C)c1nc(Nc2nc3ccccc3[nH]2)nc(N(C)C)n1, Cc1noc(C)c1S(=O)(=O)Nc1ccc2c(c1)C(=O)N([C@@H](C)CO)C[C@@H](C)[C@@H](CN(C)C)O2, Cn1c(Cc2csc(N)n2)nnc1SC/C=C/c1ccccc1, COc1ccc(S(=O)(=O)N(C)C[C@H]2Oc3c(NC(=O)NC4CCCCC4)cccc3C(=O)N([C@@H](C)CO)C[C@@H]2C)cc1, C[C@@H]1CN([C@H](C)CO)C(=O)c2cccc(NS(=O)(=O)c3cn(C)cn3)c2O[C@@H]1CN(C)Cc1ccc(C(F)(F)F)cc1, C[C@@H]1CN([C@@H](C)CO)C(=O)c2cc(NC(=O)Nc3cccc4ccccc34)ccc2O[C@@H]1CN(C)C(=O)NC1CCCCC1, Cc1ccc(-n2c(SCC(=O)Nc3ccc(F)c(F)c3)nnc2-c2ccccn2)cc1, C[C@@H]1CN([C@@H](C)CO)C(=O)Cc2cc(NS(C)(=O)=O)ccc2O[C@@H]1CN(C)Cc1ccc2c(c1)OCO2, C=C1C(=C/C=C2\CCC[C@]3(C)[C@@H]([C@H](C)CCCC(C)(C)O)CC[C@@H]23)C[C@@H](O)C[C@@H]1O, Cc1cccc(-n2c(SCC(N)=O)nnc2-c2ccncc2)c1C, C[C@@H]1CCCCO[C@@H](CN(C)Cc2ccncc2)[C@@H](C)CN([C@@H](C)CO)C(=O)c2cc(NC(=O)Nc3ccc(F)cc3)ccc2O1, C[C@H](CO)N1C[C@H](C)[C@H](CN(C)C)Oc2c(NS(=O)(=O)c3ccc(Cl)cc3)cccc2C1=O, C[C@@H]1CN([C@H](C)CO)C(=O)CCCn2nncc2CO[C@@H]1CN(C)C, C[C@H](CO)N1C[C@H](C)[C@H](CN(C)C(=O)NC2CCCCC2)Oc2c(NC(=O)c3nc4ccccc4s3)cccc2C1=O, COC(=O)CCCCCCC(=O)Nc1ccc(C2OC(CSc3nc(-c4ccccc4)c(-c4ccccc4)o3)CC(c3ccc([N+](=O)[O-])cc3)O2)cc1 (stereo not given), Cc1noc(C)c1NC(=O)N(C)C[C@@H]1Oc2ccc(NC(=O)Nc3ccc4c(c3)OCO4)cc2CC(=O)N([C@H](C)CO)C[C@H]1C, CCn1c(SCC(=O)O)nnc1-c1ccc(OC)cc1, CC(C)(O)C(O)COc1c2occc2cc2ccc(=O)oc12 (stereo not given), CC(C)(C)c1ccc(OCC(=O)Nc2cccc(NC(=O)c3ccccc3)c2)cc1, C[C@@H]1CC[C@]2(C(=O)O)CC[C@]3(C)C(=CCC4[C@@]5(C)CC[C@H](O)[C@](C)(C(=O)O)C5CC[C@]43C)C2[C@]1(C)O (stereo not given in full), C[C@@H]1CCCCO[C@H](CN(C)Cc2ccccc2)[C@H](C)CN([C@@H](C)CO)C(=O)c2cc(NS(=O)(=O)c3ccccc3)ccc2O1, OC(COc1ccc2ccccc2c1)Cn1cncn1 (stereo not given), C[C@H](CO)N1C[C@H](C)[C@@H](CN(C)S(=O)(=O)c2ccc(Cl)cc2)Oc2ccc(NS(=O)(=O)c3cccs3)cc2CC1=O, C[C@H]1CN([C@@H](C)CO)C(=O)c2cc(NC(=O)Nc3ccccc3)ccc2O[C@@H]1CN(C)C(=O)Nc1ccccc1, C[C@@H]1CCCCO[C@H](CN(C)C(=O)Nc2ccccc2)[C@H](C)CN([C@H](C)CO)C(=O)c2cc(N(C)C)ccc2O1, CC(C)NC(=O)Nc1ccc2c(c1)CC(=O)N([C@@H](C)CO)C[C@@H](C)[C@H](CN(C)Cc1ccc(C(F)(F)F)cc1)O2, C[C@@H]1CN([C@@H](C)CO)C(=O)c2cc(NS(C)(=O)=O)ccc2O[C@@H]1CN(C)C(=O)Nc1ccc(F)cc1, OC(CCCN1CCN(c2ncc(F)cn2)CC1)c1ccc(F)cc1 (stereo not given), C[C@@H]1CCCCO[C@@H](CN(C)Cc2ccccc2)[C@H](C)CN([C@H](C)CO)C(=O)c2cc(NS(=O)(=O)c3cccs3)ccc2O1, Cc1noc(C)c1S(=O)(=O)Nc1ccc2c(c1)C(=O)N([C@H](C)CO)C[C@H](C)[C@H](CN(C)C(=O)CCC(F)(F)F)OCCCC[C@H](C)O2, C[C@H](CO)N1C[C@H](C)[C@H](CN(C)S(=O)(=O)c2ccc(F)cc2)Oc2ncc(-c3ccc(F)cc3)cc2C1=O, CNC[C@@H]1Oc2c(NC(=O)C3CCOCC3)cccc2C(=O)N([C@@H](C)CO)C[C@H]1C, C[C@@H]1CN([C@H](C)CO)C(=O)c2cc(NS(=O)(=O)c3ccccc3)ccc2O[C@@H](C)CCCCO[C@@H]1CN(C)C(=O)CCC(F)(F)F, COC(=O)c1ccccc1NC(=O)CNS(=O)(=O)c1cc(Cl)ccc1Cl, C[C@@H]1CN([C@@H](C)CO)C(=O)CCCn2nncc2CO[C@@H]1CN(C)Cc1ccccc1, C[C@H](CO)N1C[C@H](C)[C@H](CN(C)S(=O)(=O)c2cn(C)cn2)Oc2ccc(N(C)C)cc2C1=O
